CHT block: inhibitors of human choline transporter CHT; High affinity choline transporter 1 (Homo sapiens), Q9GZV3; CHT-expressing cells, membrane potential dye, choline response; hits give low values; B-score at 10 µM; hit rate 0.86% among 310,000;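 active = B-score over 3 SD under the library average, and starting fluorescence ratio not unusually high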;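 also: choline stimulus applied at its EC90 after an EC20 pre-addition; B-score computed on integrated fluorescence ratio after choline addition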
ANO1 activ: TMEM16A chloride channel activators or potentiators, primary screen, cell-based, HTS. hit rate 0.3% among 340,000. HEK293 TMEM16A/YFP-H148Q/I152L, iodide quench fluorescence; hits give low values. AID 623877, 2012. B-score at 10 µM. Anoctamin-1 (Mus musculus), Q8BHY3;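 active = fluorescence-ratio B-score plate-corrected deviation score at least 3 library SD below zero, with starting fluorescence score within 5 deviations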;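 also: channel opened by trigger with iodide after compound preincubation; score built on the fluorescence ratio of max minus min over baseline; more negative score means more quench and so TMEM16A activation or potentiation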
CHT PAM: CHT positive allosteric modulators, primary screen, cell-based, membrane potential dye, choline EC20; High affinity choline transporter 1 (Homo sapiens), Q9GZV3; CHT-expressing cells; hits give high values; LV-AA mutant CHT in HEK293 cells; B-score at 10 µM; hit rate 0.49% among 310,000;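 active = initial fluorescence not abnormally high and integrated response B-score, plate-corrected, over 3 SD above library mean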
ANO1 block: TMEM16A chloride channel inhibitors, primary screen, cell-based, HTS; Anoctamin-1 (Mus musculus), Q8BHY3; HEK293 TMEM16A/YFP iodide influx fluorescence, ionomycin; normalized B-score (activity score, 25-100; higher = stronger inhibition) at 10 µM; hit rate 1.2% among 310,000;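 active = ratio plate-corrected score three or more library SD toward inhibition, starting fluorescence score within five deviations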;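 also: score derived from kinetic fluorescence span divided by baseline fluorescence per well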
CHT inh conf: CHT inhibitors, confirmation, cell-based, membrane potential dye, duplicate | CHT activity remaining % of control (hits give low values), % at 10 µM | hit rate 70% among 2,400 | CHT-expressing cells, choline membrane potential dye; LV-to-AA substituted CHT, HEK293 cells | AID 493221, 2011 | shares compounds with CHT block;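 active = choline transporter activity left, mean of duplicates at 10 µM, below buffer-only control mean minus 3 SD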;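 also: depolarization triggered by choline at its EC90 following an EC20 pre-addition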
HEK293 CHT ctr: membrane potential effects in parental HEK293, counter-screen for CHT inhibitor project, cell-based, membrane potential dye; shares compounds with CHT block; choline response; active = decrease or increase beyond buffer ±3SD; membrane potential ratio readout (active if shifted either direction beyond buffer ±3SD; no single direction) at 10 µM; hit rate 4% among 2,400; AID 493222, 2011;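 also: parental cells lack the transporter so any hit is non-specific; ratio is peak minus trough fluorescence over baseline after EC90 choline challenge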
Hits are given with their value; n = inactive; x = no result shown. Compounds with a hit are over-represented: about 2.4% of the library has one in this group of screens.

SMILES	CHT block	ANO1 activ	CHT PAM	ANO1 block	others
CC(=O)O[C@H]1CCC2C3CCC4=CC(=O)CCC4=C3C=C[C@@]21C (stereo not given in full)	n	n	n	n
c1cc(CNCCc2ccc3c(c2)OCO3)ccn1	n	n	n	n
C/C=C(\C)C(=O)OC1C(C)=C2C(C1OC(=O)CCCCC)C(C)(OC(C)=O)CC(OC(=O)CCC)C1(O)C2OC(=O)C1(C)O (stereo not given)	n	x	8	100
N#CC(C#N)=Cc1ccc(O)c(O)c1	n	n	n	n
CN1CCN(CC#CCOc2ccc(Cl)cc2)CC1	n	n	n	n
C=C(C)CN1CC[C@]23c4c5ccc(O)c4O[C@H]2c2[nH]c4ccccc4c2C[C@@]3(O)C1C5	-5.3	x	n	n
CC12C=CC(=O)CC1CCC1C2CCC2(C)C(O)C(O)CC12 (stereo not given)	x	n	x	x
COC(=O)C1=C(c2ccc3ccccc3c2)C[C@@H]2CC[C@H]1N2C	x	n	x	x
CN1CCc2c([nH]c3ccccc23)C1	n	n	n	n
c1ccc2c(CN3CCCCCC3)c[nH]c2c1	-6	n	n	n	CHT inh conf=37%;HEK293 CHT ctr=n
O=C(c1ccc(C(F)(F)F)cc1)C1CCCN(C2CCSCC2)C1 (stereo not given)	n	n	n	n
O=[N+]([O-])c1ccc(N2CCCCCC2)c2nonc12	n	n	n	n
C[N+](C)(C)CC#CCN1CCCC1=O	n	-7.9	n	n
COC1CCC(OC2CC(C3(C)CCC4(CC(O)C(C)C(C(C)/C=C(\C)C(=O)C(C)CC(C)C(=O)O)O4)O3)OC3(OC(C4OC(O)(CO)C(C)CC4C)CC3C)C2C)OC1C (stereo not given)	x	-4.8	x	x
CCCCNS(=O)(=O)c1ccc(OCC(=O)N2CCN(Cc3ccc4c(c3)OCO4)CC2)cc1	n	-4.7	n	n
COC(=O)C1=C(C(=O)OC)C2OC1c1cc3ccccc3cc12	x	-4.9	x	x
CCc1c(C)nc(N)nc1N1N=C1SCCOc1ccccc1	-7.7	n	n	n	CHT inh conf=12%;HEK293 CHT ctr=n
CCOP(=S)(OCC)SCSP(=S)(OCC)OCC	x	n	x	x
O=C(c1ccc(Cl)cc1)C1CCCN(Cc2ccc3ncccc3c2)C1 (stereo not given)	n	n	n	25
COc1ccc(CNCCc2cccc(F)c2)c2ccccc12	-7.2	x	n	n
NCCc1ccc(OCc2ccccc2)c(OCc2ccccc2)c1	x	n	x	x
CCn1c(O)c(/C=N/NC(=O)c2ccccc2)c(=O)n(CC)c1=S	n	n	n	n
CCCN(CC#CCOc1ccc(OC)cc1)CCC	n	-16	n	n
C/C(Cl)=C/CC1(CN2CCCC2=O)C(=O)NC(=O)NC1=O	n	n	n	n
O=C(Cc1c[nH]c2ccccc12)NNCc1ccc(N(CCCl)CCCl)cc1	x	n	x	x
SMILES	CHT block	ANO1 activ	CHT PAM	ANO1 block	others
CCNC(=S)N(C)CCc1cc2c(c(OC)c1C=C1C(=O)N(C)C(=O)N(C)C1=O)OCO2	n	n	n	n
CC1=NCCc2c1[nH]c1ccccc21	-7.8	n	n	n	CHT inh conf=34%;HEK293 CHT ctr=n
O=C(c1ccccc1F)N1C[C@H]2C[C@@H](C1)c1cccc(=O)n1C2	n	n	n	n
CCC1(CC(C)C)C(=O)NC(=S)NC1=O	x	n	x	x
C[C@]12CC[C@H]3[C@@H](CC[C@]4(O)C[C@@H](O)CC[C@]34C=O)[C@@]1(O)CC[C@@H]2C1=CC(=O)OC1	n	n	n	n
Cc1ccccc1-n1c(O)c(/C=C2/C(c3ccccc3)=Nc3ccccc32)c(=O)[nH]c1=O	-5.2	n	n	n	CHT inh conf=53%;HEK293 CHT ctr=n
O=C(c1ccc(Cl)cc1)C1CCCN(Cc2ccc3c(c2)OCCO3)C1 (stereo not given)	n	n	n	n
CC[C@H](C)[C@@H]1O[C@@]2(C=CC1C)CC1C[C@@H](CC=C(C)C(O[C@H]3CC(OC)C(O[C@H]4CC(OC)C(O)C(C)O4)C(C)O3)C(C)C=CC=C3CO[C@@H]4C(O)C(C)=C[C@@H](C(=O)O1)[C@]34O)O2 (stereo not given in full)	n	x	n	25
CC1=C(O)C(=O)C=C2C1=CC=C1C2(C)CCC2(C)C3CC(C)(C(=O)O)CCC3(C)CCC12C (stereo not given)	x	-10	x	x
CC(C)(C)c1cc(C=C(C#N)C#N)cc(C(C)(C)C)c1O	n	n	n	100
CC(CCN1CC1)=NNC(=O)Nc1cccc2ccccc12	x	n	x	x
Oc1ccc2c3c1OC1c4[nH]c5ccccc5c4C[C@@]4(O)C(C2)N(CC2CC2)CC[C@]314 (stereo not given in full)	x	n	x	x
CC(=O)O[C@@]12CO[C@@H]1C[C@@H](O)[C@@]1(C)C(=O)[C@H](O)C3=C(C)[C@@H](OC(=O)[C@H](O)[C@@H](NC(=O)c4ccccc4)c4ccccc4)C[C@@](O)([C@@H](OC(=O)c4ccccc4)C12)C3(C)C (stereo not given in full)	-5.3	n	n	n	CHT inh conf=63%;HEK293 CHT ctr=n
CN[C@H]1C[C@H]2O[C@@](C)([C@H]1OC)n1c3ccccc3c3c4c(c5c6ccccc6n2c5c31)C(=O)NC4	-5.3	x	n	n
COc1cc2c(c(OC)c1OC)-c1ccc(O)cc1[C@@H](NC(C)=O)CC2	n	n	8	n
COC(=O)C1C(OC(=O)c2ccccc2)CC2CCC1N2C (stereo not given)	n	n	n	n
COc1ccc2c(c1)/C(=C/c1cnc[nH]1)C(=O)N2	n	n	8.8	n
NP(=O)(OCCCc1ccccc1)Oc1ccc(Cl)cc1 (stereo not given)	n	n	n	n
COC1C(OC(=O)c2ccc(C)[nH]2)C(O)C(Oc2ccc3c(O)c(NC(=O)c4ccc(O)c(CC=C(C)C)c4)c(=O)oc3c2Cl)OC1(C)C (stereo not given)	n	n	n	100
Cc1ccc(OCCSC2=NN2c2cc(C)nc(N)n2)cc1	-11	n	n	n	CHT inh conf=23%;HEK293 CHT ctr=n
COc1c(/C=C2/C(=O)NC(=O)N(C)C2=O)c(CCN(C)C(=O)c2ccccc2)cc2c1OCO2	-6.5	n	n	n	CHT inh conf=57%;HEK293 CHT ctr=n
CC1(C)CC[C@]2(C)CC[C@]3(C)C4C[C@@H]5OO[C@@]6(O5)C(CCCC6(C)C)[C@]4(C)CC[C@@]3(C)C2C1 (stereo not given in full)	n	n	n	n
O=c1cc(C(F)(F)F)c2cc3c4c(c2o1)CCCN4CCC3	n	n	n	n
